This is an account of results in PubChem BioAssay (Tox21).

Several values for one entry are separate records, joined by “and”; a condition that tells them apart may be missing. Equal values may be shown once. Inconclusive results are not listed. A structure can be active in one record and inactive in another. Activity calls are given as the source filed them. Calls follow the shape of the dose curve; as a rule, active = well fitted cell-killing curve with a large enough effect in the repeat runs; inconclusive = weak or mixed curves, or effect the other way; inactive = no such curve, though single readings can be large or run the other way.
% is scaled to controls: 0 for no effect and ±100 for the full control effect; potency is read from the fitted curve at half-maximal effect.

The test is described as follows: qHTS assay for small molecule activators of the heat shock response signaling pathway - cell viability counter screen (AID 743209). Also: nearly all actives have a fitted effect of over 50% in size. Conditions: HSE-bla HeLa viability, CellTiter-Glo luminescence, 5 h; series mostly up to 62.6 µM; activity change, negative = cytotoxicity: at the top concentration. The text has this: U.S. Tox21 Program National Center for Advancing Translational Sciences [NCATS] NIH Chemical Genomics Center [NCGC] U.S. Environmental Protection Agency [EPA] National Institutes of Environmental Health Sciences [NIEHS] National Toxicology Program [NTP] U.S. Food and Drug Administration [FDA] Tox21 Assay Overview: Various chemicals, environmental and physiological stress conditions may lead to the activation of heat shock response/ unfolded protein response (HSR/UPR). There are three heat shock transcription factors (HSFs) (HSF-1, -2, and -4) mediating transcriptional regulation of the human HSR. To identify the compounds that activate HSR signaling, HSE-bla HeLa cell line (Invitrogen, Carlsbad, CA, USA) containing a beta-lactamase reporter gene under the control of the heat shock response elements was used to screen Tox21 10K compound library. The cytotoxicity of the Tox21 compound library against the HSE-bla HeLa cell line was tested in parallel by measuring the cell viability using CellTiter-Glo assay (Promega, Madison, WI) in the same wells.
Tox21 Assay Protocol Summary: The CellSensor HSE-bla HeLa cells (Invitrogen, Carlsbad, CA, USA) were dispensed at 1500 cells/6uL/well into 1536-well black wall/clear bottom plates using a Multidrop combi (Thermo Fisher Scientific, Waltham, MA) dispenser. After the assay plates were incubated at 37 C and 5% CO2 overnight, 23 nL of compounds dissolved in DMSO, positive controls or DMSO only was transferred to the assay plate by a Pintool station (Kalypsys, San Diego, CA). The plates were incubated at 37 C for 5 h. After 1 uL of LiveBLAzerTM B/G FRET substrate was added using a Flying Reagent Dispenser (FRD, Beckman Coulter, Indianapolis, IN, USA), the plates were incubated at room temperature for 2.5 h, and fluorescence intensity was measured by an Envision plate reader (PerkinElmer, Shelton, CT). For cell viability readout that measures cytotoxicity, 3 ul/well of CellTiter-Glo reagent was added into the assay plates using a FRD. After 30 min incubation at room temperature, the luminescence intensity in the plates was measured using a ViewLux (PerkinElmer) plate reader.
A general note: In qHTS, concentration-response curves come from the screen itself.
As to `Cc1cccc([N+](=O)[O-])c1C(=O)O`, the “activity change, negative = cytotoxicity” value is -0.514% (inactive).
In the case of `Cc1cc(C(C)(C)C)c(O)c(C(C)(C)C)c1`, the Potency result is “inactive”.
Take `CC(C(O)c1ccc(O)cc1)N1CCC(Cc2ccccc2)CC1` (stereo not given): the “activity change, negative = cytotoxicity” value was -1.05% (inactive).
On to `Oc1ccc(Cl)cc1Cc1cc(Cl)ccc1O`, for which the Potency was 22.3 µM (active) and inactive.
With `NC12CC3CC(CC(C3)C1)C2`, the “activity change, negative = cytotoxicity” value was 3.25% (inactive).
Regarding `O=c1n(CC2CO2)c(=O)n(CC2CO2)c(=O)n1CC1CO1` (stereo not given), the Potency result was “inactive”.
With `O=C(O)c1cn(-c2ccc(F)cc2)c2cc(N3CCNCC3)c(F)cc2c1=O`, the “activity change, negative = cytotoxicity” value is 2.4% [at 29.1 µM] (inactive).
In the case of `O=C1OC2(c3ccc(O)cc3Oc3cc(O)ccc32)c2ccccc21`, the Potency entry is “inactive”.
With `COc1ccc(COC(C)=O)cc1`, the Potency result is “inactive”.
The same measure, in the same setting: then `CC1=CC(=O)c2ccccc2C1=O`, with 15.5 µM (active) and 2.66 µM (active).
Take `NC(N)=Nc1nc(CSCC/C(N)=N/S(N)(=O)=O)cs1`: the Potency entry was “inactive”.
For the molecule `CCOC(=O)C(C)C(C)=O` (stereo not given), the “activity change, negative = cytotoxicity” value is 17.6% [at 81.1 µM] (inactive).
Still for that read-out and setting: next, `COc1cc(C(=S)N2CCOCC2)ccc1O`: -26.5% (inactive).
Regarding `Clc1ccc2c(c1)C(N1CCNCC1)=Nc1ccccc1O2`, the Potency result is “inactive”.
Consider `C=C(C)C1CC=C(C)C(OC(C)=O)C1` (stereo not given), for which the Potency entry was “inactive”.
On the same count and under the same terms, next, `CN(C)c1ccc2nc3ccc(=[N+](C)C)cc-3sc2c1`: “inactive and 54.9 µM (active)”.
As for `O=C(O)Cn1cnnn1`, the “activity change, negative = cytotoxicity” value was -2.22% (inactive).
Same read-out and setting: then `CCOc1ccccc1C(N)=O`, with -9.47% (inactive); and `NCCO`, with -0.0001% (inactive).
On to `COc1ccc(CCN2CCC(Nc3nc4ccccc4n3Cc3ccc(F)cc3)CC2)cc1`, for which the Potency was 17.8 µM (active) and inactive.
Consider `CCC(C)(Oc1ccc(C2(c3ccc(OC(C)(CC)C(=O)O)cc3)CCCCC2)cc1)C(=O)O` (stereo not given), for which the “activity change, negative = cytotoxicity” value was 21% (inactive).
For the molecule `O=Cc1ccc(Cl)cc1`, the “activity change, negative = cytotoxicity” value is -3.35% (inactive).
The same measure, in the same setting: next, `COc1ccc(Cc2cnc(N)nc2N)cc1OC`: 3.89% (inactive); `C=CC(=O)OCCCCCCCC`: 0.709% (inactive).
Regarding `c1ccc2c(c1)CCCC2C1=NCCN1` (stereo not given), the “activity change, negative = cytotoxicity” value was 8.09% (inactive).
On the same count and under the same terms, then `CC1=C(C=O)C(C)(C)CC=C1`, with -8.76% [at 81.1 µM] (inactive).
As for `CC(=O)N[C@@H](CS)C(=O)O`, the Potency result was “inactive”.
As for `BrC1CCC(Br)C(Br)CCC(Br)C(Br)CCC1Br` (stereo not given), the Potency entry is “inactive”.
Same read-out and setting: next, `CCn1c2ccccc2c2cc(N)ccc21`: “inactive”; `CCCN[C@H]1CCc2nc(N)sc2C1`: “inactive”; `Cc1cccc(O)c1C`: “inactive”.
On the same count and under the same terms, next, `CC(COc1ccccc1)N(CCCl)Cc1ccccc1` (stereo not given): “inactive”.
Regarding `CC(C)(C)NCC(O)c1cc(O)cc(O)c1` (stereo not given), the “activity change, negative = cytotoxicity” value was 11.2% (inactive).
In the case of `C/C=C/c1ccc(OCC)c(O)c1`, the “activity change, negative = cytotoxicity” value was -0.343% (inactive).
Turning to `Cc1occc(=O)c1OC(=O)C(C)C`, the “activity change, negative = cytotoxicity” value is -0.289% (inactive).
`O=Nc1ccc(Nc2ccccc2)cc1`: the Potency is 34.7 µM (active).
Turning to `CC(=O)CC(C)=O`, the “activity change, negative = cytotoxicity” value is -1.24% [at 81.1 µM] (inactive).
For the molecule `O=C1Nc2ccccc2C1(c1ccc(O)cc1)c1ccc(O)cc1`, the Potency entry was “inactive”.
On the same count and under the same terms, then `COc1ccc(CCN(C)CCCC(C#N)(c2ccc(OC)c(OC)c2)C(C)C)cc1OC` (stereo not given), with “inactive”.
Regarding `CCc1cc(C(C)(C)C)c(O)c(C(C)(C)C)c1`, the “activity change, negative = cytotoxicity” value is -0.0759% (inactive).
